Measurements reported in PubChem BioAssay AID588397 (National Center for Advancing Translational Sciences (NCATS), 2011).
The whole screen tested about 1,300 compounds, of which about 1,000 (77%) were called active. Roughly 7% stayed inconclusive and do not appear here. Calls follow the shape of the dose curve; as a rule, active = well fitted inhibition curve with a large enough effect; inconclusive = small, poorly fitted or top-dose-only effect; inactive = no such curve, though single readings can be large or run the other way. So high a share suggests a set chosen from earlier hits. This is one part of the list.

test: qHTS of small molecules that selectively kill Giardia lamblia: Hit Validation.;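 also: viability measured as ATP content by luminescence so killing lowers signal; trophozoites exposed to compounds for 48 h anaerobically at 37 °C; nearly all actives have a fitted effect of over 65% in size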; settings: Giardia lamblia trophozoite viability, dose-response; series mostly up to 38.3 µM
Method in brief: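 Killing of trophozoites was scored by loss of ATP luminescence after a 48 hrs anaerobic exposure to compounds at 37 deg C, using 100 cells per well.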
Potency is read from the fitted curve at half-maximal effect.

Structure (SMILES)	Potency
O=[N+]([O-])c1cccc(/C=C/c2nc[nH]c2[N+](=O)[O-])c1	2.05 µM (active)
CCN(CC)CCNC(=O)c1ccc(NC(=O)COc2ccc3c(c2)CCC3)cc1	inactive
CSc1cccc(NS(=O)(=O)c2cn(C)cn2)c1	inactive
Cc1ccc(NC(=O)CN2C(=O)S/C(=C/c3ccc(O)c([N+](=O)[O-])c3)C2=O)cc1C	1.3 µM (active)
Cc1ccc(OCC(=O)N(Cc2cccc(Cl)c2)C2CCS(=O)(=O)C2)cc1C (configuration not stated)	inactive
CCC(C(=O)N1CCOCC1)n1nc(C)n2c(cc3cc(C)ccc32)c1=O (configuration not stated)	inactive
O=C(Nc1ccc(N2CCN(C(=O)c3ccc(Cl)cc3)CC2)cc1)c1ccc([N+](=O)[O-])o1	0.579 µM (active)
O=C(COc1cccnc1[N+](=O)[O-])NCc1ccc(F)cc1	5.16 µM (active)
CCN(C(=O)N(CC)c1ccccc1)c1ccccc1	inactive
Cc1ccc2nc(NC(=O)C3CCCN(S(=O)(=O)c4cnc[nH]4)C3)sc2c1 (configuration not stated)	inactive
CC(=O)c1cc(N2CCOCC2)ccc1[N+](=O)[O-]	1.83 µM (active)
NC(=O)C1CCN(c2ncccc2[N+](=O)[O-])CC1	1.16 µM (active)
O=[N+]([O-])C(/C=C(/Cl)[N+](=O)[O-])=C(N1CCCCC1)N1CCCCC1	1.16 µM (active)
Cc1onc(-c2ccccc2Cl)c1C(=O)NNC(=O)c1ccc(F)cc1	inactive
CN(C)c1ccc(N=Nc2ccccc2C(=O)O)cc1	0.29 µM (active)
Clc1ccc2c(N/N=C/c3cccc(Br)c3)ccnc2c1	1.45 µM (active)
N/C(=N\OC(=O)c1ccc(Cl)cc1[N+](=O)[O-])c1ccccn1	8.18 µM (active)
O=c1c([N+](=O)[O-])cc(C(F)(F)F)cn1Cc1cccc(Cl)c1	2.31 µM (active)
Cc1csc(NC(=O)CSc2nc3[nH]c(=O)cc(O)c3s2)n1	1.03 µM (active)
CC(C)C(=O)N1CCN(c2ccc(NC(=O)c3ccc([N+](=O)[O-])o3)cc2Cl)CC1	1.03 µM (active)
Cc1ccc(S(=O)(=O)N2[C@@H](c3ccc(F)cc3)C(C(=O)O)=CC[C@H]2c2ccc3c(c2)OCO3)cc1	inactive
COc1cc(C2Nc3ccccc3C(=O)N2c2ccc3c(c2)OCCO3)ccc1OCC(C)C (configuration not stated)	3.26 µM (active)
S=C(NCCc1ccccc1)N/N=C/c1cccs1	23.1 µM (active)
COC(=O)Nc1nc2ccc(Sc3ccccc3)cc2[nH]1	0.23 µM (active)
CN(C)c1ccc(C2Nc3cccc4cccc(c34)N2)cc1	3.65 µM (active)
CCC(Oc1ccccc1)C(=O)Nc1ncc([N+](=O)[O-])s1 (configuration not stated)	0.103 µM (active)
O=C1c2cc(F)ccc2-n2c1nc1ccccc1c2=O	1.83 µM (active)
